This note sets out measurements from ChEMBL document CHEMBL1961873, “Compounds: GSK PKIS; Assays: Nanosyn kinase panel” (2012).

The term inhibition denotes the relative decrease from the control value, in per cent.

Each structure is given as a SMILES string.

In the first experiment the target is Ephrin type-A receptor 4 (Homo sapiens) (UniProt P54764). The settings on record: at 0.1 µM.
Chain of Ephrin type-A receptor 4 (Homo sapiens) (P54764 whole entry): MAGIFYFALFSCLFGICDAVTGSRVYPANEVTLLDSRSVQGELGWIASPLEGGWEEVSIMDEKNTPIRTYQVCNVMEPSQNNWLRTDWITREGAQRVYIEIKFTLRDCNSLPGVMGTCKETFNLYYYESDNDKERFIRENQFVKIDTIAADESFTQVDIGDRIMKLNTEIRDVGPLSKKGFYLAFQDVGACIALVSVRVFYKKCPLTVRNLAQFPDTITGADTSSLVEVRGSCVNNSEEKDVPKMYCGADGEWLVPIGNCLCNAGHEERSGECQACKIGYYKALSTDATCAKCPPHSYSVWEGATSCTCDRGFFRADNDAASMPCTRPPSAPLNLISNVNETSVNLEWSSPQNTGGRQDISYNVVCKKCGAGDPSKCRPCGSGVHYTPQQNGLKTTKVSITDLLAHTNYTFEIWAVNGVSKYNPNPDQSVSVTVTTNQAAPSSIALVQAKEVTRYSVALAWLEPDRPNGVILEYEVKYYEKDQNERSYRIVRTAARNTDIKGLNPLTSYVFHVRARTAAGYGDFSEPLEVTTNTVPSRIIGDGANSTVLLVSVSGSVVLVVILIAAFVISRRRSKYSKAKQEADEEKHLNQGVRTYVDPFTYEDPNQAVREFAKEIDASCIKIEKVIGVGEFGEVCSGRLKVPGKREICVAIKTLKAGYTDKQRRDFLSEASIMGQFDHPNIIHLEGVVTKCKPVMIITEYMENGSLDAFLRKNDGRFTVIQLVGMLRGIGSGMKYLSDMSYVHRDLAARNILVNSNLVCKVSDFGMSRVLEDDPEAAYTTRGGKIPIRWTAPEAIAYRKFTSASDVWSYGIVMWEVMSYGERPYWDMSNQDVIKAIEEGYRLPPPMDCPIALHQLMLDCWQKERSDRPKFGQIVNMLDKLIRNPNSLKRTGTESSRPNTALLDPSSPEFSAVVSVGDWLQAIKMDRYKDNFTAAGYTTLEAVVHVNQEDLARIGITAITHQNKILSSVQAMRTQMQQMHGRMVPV
For the molecule `CN(C)C(=O)O[C@H]1CN[C@H](C#Cc2cc3ncnc(Nc4ccc(OCc5cccc(F)c5)c(Cl)c4)c3s2)C1`, the inhibition stood at 7.54%.

Take `CCS(=O)(=O)c1ccc(OC)c(Nc2ncc(-c3cccc(OC)c3)o2)c1`: the inhibition was 6.27%.

As to `COc1cc2ncn(-c3cc(OCc4ccccc4S(C)(=O)=O)c(C#N)s3)c2cc1OC`, the inhibition came to 15.2%.

As for `[O-][S+]1CCN(Cc2ccc(-c3ccc4ncnc(Nc5ccc(OCc6ccccc6)c(Cl)c5)c4c3)o2)CC1`, the inhibition is 2.8%.

Take `OCc1ccc(-c2nc(-c3ccccn3)c(-c3ccc4c(c3)OCO4)[nH]2)cc1`: the inhibition was 9.84%.

As to `COc1cc(/C=N/Nc2ncnc3c2cnn3C(C)C)ccc1O`, the inhibition worked out at 7.43%.

With `Nc1nccc(-c2c(-c3ccc(F)cc3)nn3cc(C(F)(F)F)ccc23)n1`, the inhibition worked out at 2.89%.

Turning to `CN(C)CCCn1c(-c2nonc2N)nc2cnccc21`, the inhibition came out at 4.85%.

Consider `COc1cc(Nc2nccc(-c3cnn4ncccc34)n2)cc(OC)c1`, for which the inhibition worked out at 9.67%.

Consider `NS(=O)(=O)c1cccc(-c2cc3ccncc3cc2OCc2ccccc2)c1`, for which the inhibition is 8.09%.

For the molecule `CN1CCN(C(=O)c2ccc(NC(=O)Nc3ccc(N(C)c4ccnc(Nc5ccc(CS(C)(=O)=O)cc5)n4)cc3)cc2)CC1`, the inhibition came out at 5.53%.

On to `Cc1ccc2c(c1)/C(=N/Nc1ccc(S(N)(=O)=O)cc1)C(=O)N2`, for which the inhibition is -0.11%.

In the case of `Cc1ccc(NC(=O)CC2CC2)cc1-c1ccc(C(=O)NCC2CC2)cc1`, the inhibition turned out to be 8.26%.

As for `CN(c1ccc(NC(=O)Nc2ccc(OC(F)(F)F)cc2)cc1)c1ccnc(Nc2cccc(S(N)(=O)=O)c2)n1`, the inhibition was 9.59%.

Regarding `C[C@@H](Oc1cc(-n2cnc3ccc(OC[C@@H](O)CO)cc32)sc1C(N)=O)c1ccccc1Cl`, the inhibition was -2.22%.

As to `COc1ccc(-c2nn3ncccc3c2-c2ccnc(Nc3cccc(C(F)(F)F)c3)n2)cc1`, the inhibition amounted to 5.95%.

Consider `CN(C)C(=O)O[C@@H]1CN[C@@H](C#Cc2cc3ncnc(Nc4ccc(OCc5cccc(F)c5)c(Cl)c4)c3s2)C1`, for which the inhibition was 1.85%.

For `CC(C)c1ccc2c(c1)NC(=O)/C2=N/Nc1ccc(S(N)(=O)=O)cc1`, the inhibition worked out at 3.01%.

In the case of `NS(=O)(=O)c1ccc(NC=C2C(=O)Nc3ccc4ncsc4c32)cc1`, the inhibition turned out to be 11.3%.

For the molecule `C[C@@H](Oc1cc(-n2cnc3ccc(OCC4CCN(C)CC4)cc32)sc1C(N)=O)c1ccccc1C(F)(F)F`, the inhibition was -6.91%.

Consider `CN(C)c1cc2c(Nc3ccc4c(cnn4Cc4ccccc4)c3)ncnc2cn1`, for which the inhibition turned out to be 6.93%.

`Cc1ccc(Nc2ccnc(Nc3cccc(C(N)=O)c3)n2)cc1O`: the inhibition worked out at 17.1%.

In the case of `CCS(=O)(=O)c1ccc(OC)c(Nc2nccc(N(C)c3ccc4c(C)n[nH]c4c3)n2)c1`, the inhibition turned out to be 11.8%.

As for `COC(=O)Nc1nc2cc(Oc3ccc(NC(=O)Nc4cccc(Br)c4)cc3)ccc2[nH]1`, the inhibition worked out at 52.1%.

`CC(C)c1ccc(Nc2nccc(-c3cnn4ncccc34)n2)cc1`: the inhibition stood at 8.08%.

With `NS(=O)(=O)c1ccc(N/N=C2\C(=O)Nc3ccc(Cl)cc32)cc1`, the inhibition turned out to be 7.66%.

Take `COc1cccc(-n2ncc3c(N/N=C/c4ccc(C)cc4)ncnc32)c1`: the inhibition turned out to be 7.44%.

Consider `CCn1c(-c2nonc2N)nc2ccc(F)cc21`, for which the inhibition amounted to 11.3%.

On to `COc1cc2ncnc(Nc3ccc4c(cnn4Cc4ccccc4)c3)c2cc1OC`, for which the inhibition turned out to be 4.83%.

As for `Nc1nccc(C#Cc2cncnc2Nc2ccc(OCc3cccc(F)c3)c(Cl)c2)n1`, the inhibition came to 6.14%.

As for `Cc1cc(-c2ccccn2)cc(C)c1/C=C/c1cncc(-c2nn[nH]n2)c1`, the inhibition turned out to be 6.16%.

Consider `CS(=O)(=O)Nc1cccc(-c2ccc3c(NC(=O)C4CC4)n[nH]c3c2)c1`, for which the inhibition amounted to 1.83%.

As to `O=C1Nc2ccc(-c3cccnc3)cc2C1=Cc1cc(Br)c(O)c(Br)c1`, the inhibition was determined as 3.36%.

For the next experiment the target is unchanged. The conditions noted are these: at 1 µM.
Consider `CN(C)C(=O)O[C@H]1CN[C@H](C#Cc2cc3ncnc(Nc4ccc(OCc5cccc(F)c5)c(Cl)c4)c3s2)C1`, for which the inhibition is 8.32%.

As to `CCS(=O)(=O)c1ccc(OC)c(Nc2ncc(-c3cccc(OC)c3)o2)c1`, the inhibition came to 12%.

Take `COc1cc2ncn(-c3cc(OCc4ccccc4S(C)(=O)=O)c(C#N)s3)c2cc1OC`: the inhibition was determined as 57.3%.

For the molecule `[O-][S+]1CCN(Cc2ccc(-c3ccc4ncnc(Nc5ccc(OCc6ccccc6)c(Cl)c5)c4c3)o2)CC1`, the inhibition is 3.82%.

On to `OCc1ccc(-c2nc(-c3ccccn3)c(-c3ccc4c(c3)OCO4)[nH]2)cc1`, for which the inhibition was determined as 7.48%.

Take `COc1cc(/C=N/Nc2ncnc3c2cnn3C(C)C)ccc1O`: the inhibition was determined as 32.9%.

As to `Nc1nccc(-c2c(-c3ccc(F)cc3)nn3cc(C(F)(F)F)ccc23)n1`, the inhibition is 5.34%.

As for `CN(C)CCCn1c(-c2nonc2N)nc2cnccc21`, the inhibition was 3.54%.

In the case of `COc1cc(Nc2nccc(-c3cnn4ncccc34)n2)cc(OC)c1`, the inhibition is 45.3%.

With `NS(=O)(=O)c1cccc(-c2cc3ccncc3cc2OCc2ccccc2)c1`, the inhibition amounted to 5.03%.

Take `CN1CCN(C(=O)c2ccc(NC(=O)Nc3ccc(N(C)c4ccnc(Nc5ccc(CS(C)(=O)=O)cc5)n4)cc3)cc2)CC1`: the inhibition stood at 22.9%.

On to `Cc1ccc2c(c1)/C(=N/Nc1ccc(S(N)(=O)=O)cc1)C(=O)N2`, for which the inhibition is -5.42%.

In the case of `Cc1ccc(NC(=O)CC2CC2)cc1-c1ccc(C(=O)NCC2CC2)cc1`, the inhibition worked out at 12.9%.

As to `CN(c1ccc(NC(=O)Nc2ccc(OC(F)(F)F)cc2)cc1)c1ccnc(Nc2cccc(S(N)(=O)=O)c2)n1`, the inhibition is 59.8%.

Turning to `C[C@@H](Oc1cc(-n2cnc3ccc(OC[C@@H](O)CO)cc32)sc1C(N)=O)c1ccccc1Cl`, the inhibition was -0.2%.

With `Cc1ccc(C(=O)NC2CC2)cc1-c1ccc2[nH]ncc2c1`, the inhibition is -8.91%.

`COc1ccc(-c2nn3ncccc3c2-c2ccnc(Nc3cccc(C(F)(F)F)c3)n2)cc1`: the inhibition was found to be 8.87%.

As to `CN(C)C(=O)O[C@@H]1CN[C@@H](C#Cc2cc3ncnc(Nc4ccc(OCc5cccc(F)c5)c(Cl)c4)c3s2)C1`, the inhibition was -8.34%.

Take `CC(C)c1ccc2c(c1)NC(=O)/C2=N/Nc1ccc(S(N)(=O)=O)cc1`: the inhibition was found to be 5.06%.

For `NS(=O)(=O)c1ccc(NC=C2C(=O)Nc3ccc4ncsc4c32)cc1`, the inhibition amounted to 33.7%.

Take `C[C@@H](Oc1cc(-n2cnc3ccc(OCC4CCN(C)CC4)cc32)sc1C(N)=O)c1ccccc1C(F)(F)F`: the inhibition is -4.57%.

Take `CN(C)c1cc2c(Nc3ccc4c(cnn4Cc4ccccc4)c3)ncnc2cn1`: the inhibition came out at 2.96%.

With `Cc1ccc(Nc2ccnc(Nc3cccc(C(N)=O)c3)n2)cc1O`, the inhibition was 62.9%.

For the molecule `CCS(=O)(=O)c1ccc(OC)c(Nc2nccc(N(C)c3ccc4c(C)n[nH]c4c3)n2)c1`, the inhibition turned out to be 45.3%.

Take `COC(=O)Nc1nc2cc(Oc3ccc(NC(=O)Nc4cccc(Br)c4)cc3)ccc2[nH]1`: the inhibition was 76.9%.

Turning to `CC(C)c1ccc(Nc2nccc(-c3cnn4ncccc34)n2)cc1`, the inhibition was 10.3%.

For the molecule `NS(=O)(=O)c1ccc(N/N=C2\C(=O)Nc3ccc(Cl)cc32)cc1`, the inhibition was determined as 12.2%.

Consider `COc1cccc(-n2ncc3c(N/N=C/c4ccc(C)cc4)ncnc32)c1`, for which the inhibition was found to be 11.3%.

As to `CCn1c(-c2nonc2N)nc2ccc(F)cc21`, the inhibition came out at 15%.

Regarding `COc1cc2ncnc(Nc3ccc4c(cnn4Cc4ccccc4)c3)c2cc1OC`, the inhibition was determined as 6.82%.

Turning to `Nc1nccc(C#Cc2cncnc2Nc2ccc(OCc3cccc(F)c3)c(Cl)c2)n1`, the inhibition was -0.84%.

For `Cc1cc(-c2ccccn2)cc(C)c1/C=C/c1cncc(-c2nn[nH]n2)c1`, the inhibition came out at 17.3%.

As for `CS(=O)(=O)Nc1cccc(-c2ccc3c(NC(=O)C4CC4)n[nH]c3c2)c1`, the inhibition is -7.46%.

As to `O=C1Nc2ccc(-c3cccnc3)cc2C1=Cc1cc(Br)c(O)c(Br)c1`, the inhibition was 5.16%.
